Hits are enriched below; roughly 12% of the tested compounds scored in any of these assays.
Sfp inh: inhibitors of Bacillus subtilis Sfp phosphopantetheinyl transferase; Q9F4F7; Biochemical Sfp PPTase activity, qHTS; Potency, µM, for inactives: largest response in the series, negative = inhibition, most hits filed as inhibitors; 310,000 tested, 3.5% active;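 also: the enzyme is Sfp with the accession as filed and its product quenches rhodamine fluorescence; 0% = enzyme reaction without inhibitor and -100% = no enzyme wells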
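With Hepes-Na pH 7.6 buffer containing 10 mM MgCl2, Sfp (15 nM) modified BHQ-2-YbbR (12.5 uM) using rhodamine-CoA (5 uM). Two reads 30 minutes apart at 525/598 nm yielded each well's rate.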
G9a block: inhibitors of human histone lysine methyltransferase G9a; G9a H3K9 monomethylation, AlphaScreen, 2 h; 350,000 tested, 8.8% active; AID 504332; Potency, µM (titrated, usually from 102 µM), for inactives: at the top dose activity, negative = inhibition, hits mostly inhibitors; also: % is scaled to controls: 0 for no effect and ±100 for the full control effect; nearly all actives have a fitted effect of over 75% in size
Target sequence (Q96KQ7 913-1193 limits assumed): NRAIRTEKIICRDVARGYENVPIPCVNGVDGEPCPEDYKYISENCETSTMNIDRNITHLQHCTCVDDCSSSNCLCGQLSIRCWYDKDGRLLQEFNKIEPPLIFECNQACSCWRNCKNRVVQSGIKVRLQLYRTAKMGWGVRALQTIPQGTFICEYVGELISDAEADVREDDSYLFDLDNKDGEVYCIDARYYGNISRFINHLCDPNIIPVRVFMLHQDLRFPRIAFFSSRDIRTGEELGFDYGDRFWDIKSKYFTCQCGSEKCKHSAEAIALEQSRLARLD
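G9a (20 nM) preincubated 15 min RT with compounds, then 500 nM biotinylated H3K9 peptide and 20 uM SAM added; 2 h RT reaction. Monomethyl-H3K9 product detected by AlphaScreen with anti-H3K9me1 antibody, streptavidin donor and anti-rabbit IgG acceptor beads.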
HP1b chromo inh: inhibitors of HP1-beta chromodomain binding to methylated histone tails; 390,000 tested, 0.56% active; P83916; AlphaScreen HP1-beta / biotin-H3K9me3 peptide binding; Potency, µM (doses to about 114 µM), for the others: at the top dose activity change, negative = inhibition, actives largely listed as inhibitors; also: nearly all actives have a fitted effect of over 70% in size
Target sequence (P83916 whole entry, looked up): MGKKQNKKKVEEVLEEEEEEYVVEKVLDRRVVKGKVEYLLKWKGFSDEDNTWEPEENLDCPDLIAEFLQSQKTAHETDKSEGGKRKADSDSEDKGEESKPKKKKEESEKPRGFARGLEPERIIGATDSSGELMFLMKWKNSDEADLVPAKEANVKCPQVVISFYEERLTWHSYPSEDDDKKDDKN
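HP1-beta protein (50 nM final) preincubated 30 min at room temperature with biotinylated H3(1-18)K9me3 peptide (50 nM) in PBS pH 7.4, 0.01% Tween-20, then compound added for 30 min. AlphaScreen streptavidin donor/nickel chelate acceptor beads (10 ug/mL final), 30 min dark, luminescence read.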
BAZ2B inh: BAZ2B (human) inhibition; AID 504333; AlphaScreen BAZ2B-H3K14Ac peptide displacement; 360,000 tested, 4.4% active; Q9UIF8; Potency, µM (titrated, usually from 114 µM), inactives show at the top dose activity change, negative = inhibition, most hits filed as inhibitors; also: % is scaled to controls: 0 for no effect and ±100 for the full control effect; nearly all actives have a fitted effect of over 60% in size
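Inhibition is scored as reduced AlphaScreen emission. The BAZ2B/b-H3(5-23)K14Ac complex (50 nM each) in PBS pH 7.4, 0.01% Tween-20 meets compound (up to 110 uM) for 30 min at RT before bead addition.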
JMJD2A Tudor inh: JMJD2A Tudor domain (human) inhibition; O75164; AlphaScreen JMJD2A-Tudor / H3K4me3 peptide binding; Potency, µM (highest dose often 114 µM), for the others: at the top dose activity change, negative = inhibition, actives largely listed as inhibitors; 390,000 tested, 4.4% active; AID 504339; also: % is scaled to controls: 0 for no effect and ±100 for the full control effect; nearly all actives have a fitted effect of over 50% in size
* hit, by the source's call; ? = inconclusive; · = no result given; ! = repeats disagree; [ ] = dose if it differs, or a comment. Calls follow the shape of the dose curve; as a rule, active = well fitted curve in the direction sought with a large enough effect; inconclusive = small, poorly fitted or top-dose-only effect, or another doubt; inactive = no such curve, though single readings can be large; an effect the other way counts as inactive or inconclusive. Potency is read from the fitted curve at half-maximal effect.

SMILES	Sfp inh	G9a block	HP1b chromo inh	BAZ2B inh	JMJD2A Tudor inh
CCN(CC)C(=O)CSc1nnc(-c2ccco2)n1N	12%	-2%[12.7 µM]	35%	-5%	37%
Cc1ccc(NC(=O)CNc2ccccc2N2CCCC2=O)cc1S(=O)(=O)N1CCOCC1	·	45µM*	13%	7%	-10%
CCCCN(CCCC)CCNC(=O)c1cn(C)c2ccc(S(=O)(=O)N3CCOCC3)cc2c1=O	·	0%[59 µM]	26%	·	-5%
CCCCN1/C(=C/c2ccc3ccccc3[n+]2CC)Sc2ccccc21	-16%	32µM*	-7%	?	32µM*
Cc1ccc(-n2nc3c(c2NC(=O)C(C)(C)C)CSC3)c(C)c1	71µM*	40µM*	?	-6%	-12%
NCCCCNc1ncnc2ccc(-c3ccc4c(c3)OCO4)cc12	·	·	·	·	-32%
CCC(CC)C(=O)Nc1nnc(SCC(=O)NC2CC2)s1	-7%	-11%	15%	8%	-7%
N#Cc1ccccc1OCC(=O)OCC(=O)c1ccc2c(c1)NC(=O)CO2	7%	50µM*	32%	6%	3%
COc1ccc(NC(=O)COc2ccc(C)c(C)c2)cc1S(=O)(=O)N1CCCCC1	·	56µM*	31%	2%	-12%
O=c1[nH]n2c(C(F)(F)F)cc(C3CC3)nc2c1N=Nc1ccccc1	-7%	-2%	-19%	?	?
COc1ccc(Cl)cc1N/C(N)=N/c1nc(CSc2ccc(C)cc2)cc(=O)[nH]1	-5%	-41%[59 µM]	9%	20%	-25%
COc1cc(OC)cc(-c2n[nH]c(=S)n2-c2ccc3c(c2)OCCO3)c1	-22%	3.5µM*	14%	-25%	4.5µM*
CCN(CC)CCC#CC(O)(c1ccccc1)c1ccccc1	6%	2%[59 µM]	28%	12%	0%
COC(=O)CCSc1cc(NCCOC(C)=O)c([N+](=O)[O-])c2nonc12	-2%	26%	-6%[57 µM]	-11%	-8%[57.1 µM]
COc1cccc(C(=O)NCCS(=O)(=O)N(C)Cc2ccccc2)c1	·	45µM*	19%	2%	-14%
O=C(Nc1ccc2c(c1)OCCO2)c1cnc2n(c1=O)CCS2	5%	50µM*	36%	2%	1%
O=C(NCC1CCCCC1)c1cccc(-c2ccc(O)cc2)c1	9%	-4%	36%	9%	-12%
COc1cccc(CCNC(=O)CCc2nnc(Cc3cc(OC)ccc3OC)o2)c1	6%	·	19%	4%	2%
COc1cc(CNCc2ccccn2)ccc1OCC(N)=O	89µM*	2.2µM*	21%	14µM*	50µM*
CCOC(=O)C1CCN(C(=S)Nc2ccc(S(N)(=O)=O)cc2)CC1	45µM*	10µM*	?	-3%	?
Nc1cc2c(cc1C(=O)c1cccc(Br)c1)OCCO2	-13%	18µM*	?	35µM*	45µM*
Clc1cccc(CN2CCCCCC2)c1Cl	-2%	20µM*	?	?	0.71µM*
CCOC(=O)C1CCCN(C(=O)c2ccc(-c3ccc([N+](=O)[O-])cc3)o2)C1 (centres undefined)	·	12%[2.33 µM]	?	?	?
Fc1ccccc1C1c2cccn2CCN1C(=S)Nc1ccc(Br)cc1 (centres undefined)	20%	25µM*	20%	-4%	-23%
Cc1cc(OC(=O)c2ccc3ccccc3c2)c([N+](=O)[O-])c(=O)[nH]1	11%	45µM*	30%	-22%	-29%
SMILES	Sfp inh	G9a block	HP1b chromo inh	BAZ2B inh	JMJD2A Tudor inh
COc1ccc(-c2ccc(NS(=O)(=O)c3cccc(Cl)c3)cc2)nn1	·	-7%[59 µM]	30%[57 µM]	-4%	-17%
COc1ccccc1-n1c(SC)nc2c(sc(=S)n2-c2ccccc2)c1=O	17%	29%	25%	1%	1%
COC(=O)CCSc1nc2sc3c(c2c(=O)n1Cc1ccccc1)CCC(C(C)(C)C)C3 (centres undefined)	·	49%[59 µM]	32%	-14%	-10%
COc1cc(-c2nc(C)c(C(C)=O)n2O)ccc1OCC(=O)Nc1ccc(F)cc1	6%	-11%[59 µM]	9%	?	-22%
COc1cccc(-n2c(C)n[nH]c2=O)c1	8%	63%[59 µM]	33%	7%	9%
NS(=O)(=O)c1cc2c(cc1Cl)N[C@@H]([C@@H]1C[C@@H]3C=C[C@H]1C3)NS2(=O)=O	3%	·	·	·	·
CCOc1ccc(C2NC(=O)c3c(COC)cc(C)nc3N2Cc2ccccc2)cc1OC (centres undefined)	·	13%[59 µM]	41%	-13%	-15%
O=C(NCCc1ccccc1)C1(c2ccccc2)CCCC1	11%	29%[0.501 µM]	40%	-37%	3%
Cc1ccc(NC(=O)N/C=C/c2ccco2)cc1C	-21%	32µM*	7%	-33%	?
Cc1ccccc1OCc1nc2ccc(S(=O)(=O)N3CCOCC3)cc2[nH]1	40µM*	3.5µM*	-43%	?	?
COc1cccc(OCCNCc2ccccc2)c1	-18%	7.9µM*	-3%	?	6.3µM*
Cc1cccc(C)c1Nc1oc(-c2ccccc2)nc1-c1ccccc1	-28%	·	·	·	·
CC(C)(Cc1cc(CC(C)(C)C(=O)O)cc(C(C)(C)C)c1)C(=O)O	17%	-2%	29%	3%[57.1 µM]	-17%
Cc1nc(Nc2ccc(Cl)cc2)c2oc3ccccc3c2n1	-10%	2%[0.501 µM]	-6%[57 µM]	-28%	?
CCCc1nnc(NC(=O)CN2CCN(C)CC2)s1	-19%	?	35%	79µM*	-20%
COc1ccc(OCCOC(=O)CNC(=O)c2cccc(C)c2)cc1	·	50µM*	13%	13%	-2%
COc1ccc(N(C(=O)/C=C\C(=O)Nc2ccc(Cl)cc2)C(C(=O)NCc2ccco2)c2ccc(C)cc2)cc1 (centres undefined)	·	11µM*	19%	?	-34%
COC(=O)c1ccc(/C=N/NS(=O)(=O)c2cc(C)ccc2C)cc1	9%	2.5µM*	48%	-21%	-1%
COc1ccc2nc(N3CCCC3)c(C#N)cc2c1	19%	118%	142%	85%	63%
CCCCCNC(=O)C1CCC(Cn2c(=O)c3sccc3n(CC)c2=O)CC1 (centres undefined)	·	3%[59 µM]	40%	-2%	3%
COc1ccc(/C(C)=N/NC(=O)c2ccccc2OCc2ccccc2)c(OC)c1	-15%	5%	-21%	-38%	18µM*
CC(=O)N1CCN(C(=S)NC(=O)c2ccc(F)cc2)CC1	·	·	10%	·	1.6µM*
O=C(c1ccccc1)N1CCCC(c2ccc(Cl)cc2)=N1	79µM*	-1%[2.33 µM]	41%	16%	14%
OC(CNCC1CCCO1)COc1ccc(OCC(O)CNCC2CCCO2)cc1 (centres undefined)	9%	2%[59 µM]	7%	4%	6%
Cc1ccc(C)c(C(=O)NCCN(C)C)c1	17%	11%[59 µM]	35%	8%	2%
